p53 reactivation – qHTS assay for re-activators of p53 using a Luc reporter; H1299 p53-A138V BP100-luciferase reporter, luminescence, 24 h; AID 504706, 2011; Potency, µM (doses to about 92.2 µM), for inactives: at the highest dose activity change, positive = activation, actives largely listed as activators; hit rate 0.063% among 320,000; also: potency is read from the fitted curve at half-maximal effect; % of control where 0% means no effect; nearly all actives have a fitted effect of over 45% in size
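p53-null H1299 cells stably carrying temperature-sensitive p53-A138V and a BP100-luciferase reporter were pinned with compounds (4-point, 1:5 series) and held 24 hrs at 37 deg C. Luminescence was read 10 min after detection reagent.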
LDHA block – qHTS assay for inhibitors of human lactate dehydrogenase | L-lactate dehydrogenase A chain (Homo sapiens), P00338 | purified LDHA, NADH/diaphorase-resazurin fluorescence; active compounds read low | activity change, % (values are at about 110 or 230 µM) | hit rate 0.15% among 480,000 | AID 1347041, 2019; in the data active = activity change below about -30%; inconclusive = mostly about -25% to -30%;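 also: plate controls were DMSO wells for no effect and wells without enzyme for full effect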
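Human LDH5 at 2 nM final in Tris HCl pH 7.4 with 0.06 mM NADH and 0.2 mM pyruvate, reacted 5 minutes at room temperature. Remaining NADH coupled via diaphorase/resazurin; resorufin fluorescence read at 0 and 20 minutes, normalized to enzyme-free and DMSO wells.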
GLP-1R inv ag – qHTS of GLP-1 Receptor Inverse Agonists (Inhibition Mode); Potency, µM (doses to about 38.3 µM), inactives show top-dose activity change, negative = inhibition, hits mostly inhibitors; AID 624417, 2012; hit rate 1.6% among 410,000; HEK293 GLP-1R CRE-luciferase, luminescence, 24 h; GLP-1R form is constitutively active; Glucagon-like peptide 1 receptor (Homo sapiens), P43220; also: potency is read from the fitted curve at half-maximal effect; % is scaled to controls: 0 for no effect and ±100 for the full control effect; nearly all actives have a fitted effect of over 55% in size
Target sequence (P43220 whole entry, looked up): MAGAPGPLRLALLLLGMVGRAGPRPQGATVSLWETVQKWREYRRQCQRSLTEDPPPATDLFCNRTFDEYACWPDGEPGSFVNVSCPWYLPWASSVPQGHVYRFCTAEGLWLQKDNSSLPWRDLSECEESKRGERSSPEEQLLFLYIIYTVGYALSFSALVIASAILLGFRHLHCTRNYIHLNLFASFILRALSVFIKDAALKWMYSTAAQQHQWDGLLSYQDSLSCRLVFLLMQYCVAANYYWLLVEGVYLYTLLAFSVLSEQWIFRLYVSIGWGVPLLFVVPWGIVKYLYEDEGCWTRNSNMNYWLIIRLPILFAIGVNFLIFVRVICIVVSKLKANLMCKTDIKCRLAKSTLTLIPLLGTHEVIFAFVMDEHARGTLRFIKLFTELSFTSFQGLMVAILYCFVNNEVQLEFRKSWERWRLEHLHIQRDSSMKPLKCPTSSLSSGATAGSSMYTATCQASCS
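Stable HEK293 clone (constitutively active GLP-1R + cAMP-response luciferase); 200 cells/uL plated, 12 h pre-culture, compound 24 hr, 37 deg C/5% CO2; detection reagent 12 min RT; luminescence.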
GLP-1R agonist – qHTS of GLP-1 Receptor Agonists; HEK293 GLP-1R CRE-luciferase, luminescence, 4-6 h; cells express a hypersensitive GLP-1R form; Glucagon-like peptide 1 receptor (Homo sapiens), P43220; AID 624172, 2012; Potency, µM (series often up to 45.6 µM), inactives show top-dose activation, actives largely listed as activators; hit rate 0.007% among 380,000; also: potency is read from the fitted curve at half-maximal effect; % of control where 0% means no effect
GLP1R cytotox – qHTS of GLP-1 Receptor Inverse Agonists: Cytotox Screen; hit rate 0.13% among 410,000; HEK293 cAMP-luciferase reporter cells, luminescence, 24 h; Potency, µM (doses to about 38.3 µM), for inactives: top-dose activity change, negative = inhibition, hits mostly inhibitors; AID 624418, 2012;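 also: loss of luciferase light is scored as toxicity; potency is read from the fitted curve at half-maximal effect; % is scaled to controls: 0 for no effect and ±100 for the full control effect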
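MLSMR compounds, 24 hr on cells at 37 deg C/5% CO2; luminescence after luciferase reagent (12 min RT). Inhibition counted as the undesired cytotoxic outcome.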
ClpP mod – qHTS Assay for Activators of ClpP. ATP-dependent Clp protease proteolytic subunit (Bacillus subtilis (strain 168)), P80244. purified B. subtilis ClpP, FRET peptide cleavage, 20 min. Potency, µM (top dose mostly 57.5 µM), for the others: at the highest dose activity change, negative = active. hit rate 1.9% among 340,000. AID 651965, 2013; active = well fitted falling curve with a large enough effect; inconclusive = small, poorly fitted or top-dose-only effect; inactive = no such curve, though single readings can be large or run the other way; also: potency is read from the fitted curve at half-maximal effect; the source files actives as falling curves though it sought activators and does not explain the sign; nearly all actives have a fitted effect of over 65% in size
Target sequence (P80244 whole entry, looked up): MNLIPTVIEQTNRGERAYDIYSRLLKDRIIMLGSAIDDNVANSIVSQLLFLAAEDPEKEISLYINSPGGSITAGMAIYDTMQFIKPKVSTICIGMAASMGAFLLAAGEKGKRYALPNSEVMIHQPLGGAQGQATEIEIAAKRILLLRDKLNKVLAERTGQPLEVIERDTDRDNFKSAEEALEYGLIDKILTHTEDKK
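Purified B. subtilis ClpP, 10 microg/mL final in Tris/HCl pH8 with KCl, BSA, glycerol and Tween-20, cleaved an Abz/nitrotyrosine-quenched decapeptide. Fluorescence (ex 320, em 430) was read at 0 and 20 min at room temperature. Delta was normalized to 5.8 microM ADEP and DMSO/no-enzyme controls.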
Active calls of the source: *; i = inactive; ? = inconclusive; . = no result given; ! = not active in a repeat; [ ] = remark or other dose. Rows were chosen to be rich in hits. Some 2.9% of all compounds tested hit in one or more screens of this group. Unless noted, calls follow the shape of the dose curve; as a rule, active = well fitted curve in the direction sought with a large enough effect; inconclusive = small, poorly fitted or top-dose-only effect, or another doubt; inactive = no such curve, though single readings can be large; an effect the other way counts as inactive or inconclusive.

SMILES	p53 reactivation	LDHA block	GLP-1R inv ag	GLP-1R agonist	GLP1R cytotox	ClpP mod
COC(=O)COc1ccc(C)cc1-n1nc2ccccc2n1	1.3%	-13.0	-25.3%	8.0%	-4.7%	.
O=[N+]([O-])c1ccc(S(=O)(=O)c2ccccc2)nc1	-14.3%	6.2	?	-7.1%	-18.8%	-0.1%
Cc1ccc(-n2nnnc2C(=Cc2ccc(N(C)C)cc2)c2nnnn2-c2ccc(C)cc2)cc1	-7.2%	1.5	10.5%	-3.3%	18.9%	-0.3%
CCOC(=O)c1c(/N=C/N(C)C)sc(/C=N/Nc2ccccc2)c1-c1ccccc1Cl	12.2%	11.8	3.55µM*	10.2%	-7.2%	.
COc1cc(NC(=O)c2cc(C)nc3c2c(C)nn3-c2ccccc2Cl)cc(OC)c1	.	4.6	12.6µM*	-7.5%	-3.0%	0.8%
O=C(CCSc1nnc2ccc3ccccc3n12)Nc1ccc(F)cc1	5.2%	-1.6	-0.7%	-3.0%	-2.8%	-23.1%
Cc1cccc(C)c1N=C1NN=C(c2ccccc2F)CS1	8.4%	-5.9	?	1.4%	-6.9%	1.0%
N#Cc1nc(-c2ccc(COc3ccccc3)o2)oc1N1CCN(c2ccccc2)CC1	.	-5.8	-7.9%	.	6.2%	15.8µM*
Cn1/c(=N\NC(=O)C2CCCCC2)sc2ccccc21	0.8%	-6.9	7.5%	3.9%	-1.9%	14.1µM*
Cc1ccc(S(=O)(=O)C=CS(=O)(=O)c2ccc(C)cc2)cc1	.	?	-22.0%	-1.9%	?	2.7%
COCCNC(=S)N/N=C/c1ccc(C(C)(C)C)cc1	.	0.5	.	.	.	.
CN1CCN(CCCNC(=O)Nc2cccc3ccccc23)CC1	16.9%	3.1	-5.3%	-0.5%	-1.9%	15.8µM*
CCc1ccccc1NC(=O)CN1CCN(CC(=O)NCc2ccc(Cl)cc2)CC1	5.5%	-7.0	?	-1.1%	-9.4%	1.9%
CC(Nc1nc(-c2ccc(F)cc2)cs1)c1nc2cc(C(F)(F)F)ccc2n1CCOCCO (centres undefined)	.	0.9	-3.2%	-5.0%	7.9%	0.8%
CC(=O)Nc1ccc(S[C@@H](CCN2CC[C@H](C(C)(C)C)CCC2=O)c2ccccc2)cc1	8.3%	1.3	?	0.8%	-4.2%	-0.9%
COC(=O)COc1cc(OCC(=O)OC)c2c(C)c(Cl)c(=O)oc2c1	6.9%	-8.0	2.8%	-0.5%	-13.7%	14.1µM*
O=C(N/N=C/c1cn(-c2cccs2)nc1-c1ccccc1)c1ccccc1Cl	?	-5.0	?	-1.6%	-15.8%	22.4µM*
CCOC(=O)N1CCN(C(=O)c2ccc3c(c2)sc2nc(-c4ccccc4)cn23)CC1	?	-2.6	-11.5%	-0.1%	4.8%	-10.0%
CCSc1cc(N2CCOCC2)nc(-c2ccccc2)n1	-11.8%	-6.8	19.9%	0.9%	9.9%	1.0%
O=C(O)c1ccc(/C=N/N2CCN(C3c4ccccc4-c4ccccc43)CC2)cc1	-2.9%	0.8	4.4%	-1.2%	2.9%	-1.1%
CCOc1ccc(C(=O)COC(=O)c2c(-c3ccccc3)noc2C)cc1	5.1%	-0.6	10µM*	9.8%	?	.
COc1ccc(C)cc1NC(=O)c1sc(COc2ccc(C)cc2)nc1C	.	-11.0	.	.	.	.
CCCCNC(=O)OCC(CC)NC(=O)OC(C)C (centres undefined)	-11.3%	-0.6	2.7%	15.2%	3.7%	28.2µM*
CCOC(=O)N1CCN(C(=O)C2CCN(S(=O)(=O)CC)CC2)CC1	2.4%	-8.6	22.5%	-4.1%	-1.8%	0.3%
O=C(c1ccc(OC2CCN(CCc3ccccc3)CC2)cc1)N1CCCC(CCCO)C1 (centres undefined)	4.6%	-20.2	11.2µM*	2.2%	-14.2%	-1.0%
SMILES	p53 reactivation	LDHA block	GLP-1R inv ag	GLP-1R agonist	GLP1R cytotox	ClpP mod
Cc1ccc2nc(SCC(=O)c3ccc(Cl)s3)[nH]c2c1	12.4%	-0.3	?	0.4%	-4.7%	-2.1%
O=C(NCc1ccccc1Cl)c1ccc(Cn2cc(C(F)(F)F)ccc2=O)cc1	3.3%	-8.2	0.0%	12.5%	3.1%	-2.6%
COc1ccc(S(=O)(=O)N2CCc3ccccc32)cc1C(=O)Nc1cccnc1	-3.3%	-4.7	64.6%	10µM*	-6.8%	.
COc1cc(/C=C/C(=O)OCC(=O)NC(=O)NC2CCCC2)ccc1OCC#N	2.3%	-2.6	9.8%	1.8%	-3.6%	-27.0%
CCN(CC)c1ccc(SS(=O)(=O)O)cc1	?	0.8	-7.6%	-16.4%	0.5%	14.1µM*!
O=C(NCCO)c1ccc2[nH]c3ccccc3c2c1	-2.0%	0.1	1.9%	-13.8%	18.1%	25.1µM*
CCC(=O)N1CC23C=CC(CC2CC12CCCCC2)O3 (centres undefined)	-0.4%	-12.7	?	-13.0%	0.5%	-1.9%
Cn1cc(CN2CCN(c3cnccn3)CC2)c(-c2cccc(Cl)c2)n1	-4.0%	-5.5	-13.8%	-0.9%	0.0%	.
Cc1noc(C)c1COc1cccc(C(=O)OC(C)C#N)c1 (centres undefined)	1.9%	-1.3	4.7%	12.5%	10.1%	.
COc1ccc(NS(=O)(=O)c2ccc(C)c(C(=O)O)c2)cc1	2.8%	0.7	4.9%	2.2%	12.6%	-2.7%
CCc1ccc(CN2CCC(Oc3ccc(C(=O)N4CCCC4)cc3)CC2)cc1	-9.5%	-9.5	7.94µM*	-8.4%	?	0.1%
COc1cc2[nH]c(=O)n(CCC(=O)NCCC(C)C)c(=O)c2cc1OC	-0.9%	-3.9	0.0%	-10.1%	1.9%	20µM*
Cc1ccc(SC[C@H](C)CN2CC[C@H](C(C)(C)C)CCC2=O)cc1	6.1%	7.2	10µM*	10.1%	1.3%	0.0%
CC(=O)c1c(C)[nH]c(C(=O)Nc2ccc(C)c(S(=O)(=O)Nc3ccc(C)cc3C)c2)c1C	5.3%	0.0	2.51µM*	-1.8%	?	-5.5%
Nc1c(C(=O)NCCN2CCOCC2)c2nc3ccccc3nc2n1-c1ccccc1	-7.5%	2.1	-4.0%	9.2%	i	11.2µM*
